Structures are written as SMILES. Records with an inconclusive call do not appear. The source made the active and inactive calls. Rule for the calls, unless noted: active = hit-call score of the fitted dose curve at least 0.9, where 1 is the maximum; inactive = score below 0.9.

Here are results for twelve compounds from PubChem BioAssay (EPA / NIEHS).

Read-out in test [1]: Tumor necrosis factor (Homo sapiens) (UniProt P01375)
Put plainly: BSK_BT_xTNFa: BioMAP Diversity Plus: BT Assay for Tumor necrosis factor alpha (TNF-alpha) Biomarker Activity (AID 2284230). As to conditions: primary human B cells with PBMC. The gist of the method: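 Endpoint derived in the positive direction versus DMSO vehicle. Cells: B cells together with PBMC, exposed 24 h before TNF-alpha in the medium was read on the Luminex xMAP platform.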

Read-out in test [2]: Vascular cell adhesion molecule 1 (VCAM1), VCAM1 (gene 7412)
Put plainly: BSK_MyoF_VCAM1: BioMAP Diversity Plus: MyoF Assay for Vascular cell adhesion molecule 1 (VCAM1) Biomarker Activity (AID 2284231). As to conditions: primary human lung fibroblasts. The gist of the method:
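Primary human lung fibroblasts were dosed with test chemical for 24 h, then cell-surface VCAM-1 was measured by ELISA. Activity was fitted in the positive direction against DMSO as negative control and baseline.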

Read-out in test [3]: Collagen I, COL1A1 (gene 1277)
The test is described as follows: BSK_MyoF_CollagenI: BioMAP Diversity Plus: MyoF Assay for Collagen I Biomarker Activity (AID 2284238). The conditions noted are these: primary human lung fibroblasts. The gist of the method:
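Human lung fibroblasts were exposed to test chemical for 24 h, then Collagen I was quantified by ELISA. Activity was fitted in the increasing direction against DMSO as the negative control and baseline.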

Read-out in test [4]: Collagen III, COL3A1 (gene 1281)
Put plainly: BSK_MyoF_CollagenIII: BioMAP Diversity Plus: MyoF Assay for Collagen III Biomarker Activity (AID 2284239). As to conditions: primary human lung fibroblasts. The gist of the method: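 Human lung fibroblasts were dosed with chemicals and, 24 hours later, collagen III was measured by ELISA. Activity was fitted in the positive direction against the DMSO negative-control baseline.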

Read-out in test [5]: Interleukin 17F (IL17F), IL17F (gene 112744)
The test is described as follows: BSK_BT_xIL17F: BioMAP Diversity Plus: BT Assay for Interleukin 17F (IL17F) Biomarker Activity (AID 2284243). As to conditions: primary human B cells with PBMC. The gist of the method: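 B cell/PBMC co-culture (human primary), 24 h compound exposure; sIL-17F by Luminex xMAP; gain-of-signal fit vs DMSO baseline.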

Read-out in test [6]: Actin alpha 1 (ACTA1), ACTA1 (gene 58)
Put plainly: BSK_MyoF_ACTA1: BioMAP Diversity Plus: MyoF Assay for Actin alpha 1 (ACTA1) Biomarker Activity (AID 2284244). As to conditions: primary human lung fibroblasts. The gist of the method:
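Human lung fibroblast (MyoF system) cultures dosed with test chemical; alpha-SMA measured by ELISA 24 h after dosing, normalized to DMSO control. Cytotoxicity tracked in parallel cultures by SRB total-protein staining.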

Read-out in test [7]: Interleukin 2 (IL2), IL2 (gene 3558)
The test is described as follows: BSK_BT_xIL2: BioMAP Diversity Plus: BT Assay for Interleukin 2 (IL2) Biomarker Activity (AID 2284245). The conditions noted are these: primary human B cells with PBMC. The gist of the method:
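Human B cell plus PBMC co-culture, 24 h after chemical dosing; secreted IL-2 quantified by Luminex xMAP multiplex, fitted for signal gain against DMSO baseline.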

Read-out in test [8]: Basic fibroblast growth factor (bFGF), FGF2 (gene 2247)
The test is described as follows: BSK_MyoF_bFGF: BioMAP Diversity Plus: MyoF Assay for Basic fibroblast growth factor (bFGF) Biomarker Activity (AID 2284246). The conditions noted are these: primary human lung fibroblasts. Summed up:
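Human lung fibroblast cultures were dosed and measured 24 h later in 96-well format. bFGF biomarker levels quantified by ELISA, with activity fitted in the positive direction against DMSO.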

Read-out in test [9]: Collagen IV, COL4A1 (gene 1282)
Put plainly: BSK_MyoF_CollagenIV: BioMAP Diversity Plus: MyoF Assay for Collagen IV Biomarker Activity (AID 2284247). The conditions noted are these: primary human lung fibroblasts. Summed up: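 Primary human lung fibroblasts (MyoF system) dosed 24 h; Collagen IV measured by ELISA. Activity fitted in positive direction against DMSO; cytotoxicity tracked by SRB total-protein staining in parallel cultures.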

A short description of test [10]: TAMU_HCS_1.5hr_SingleDonor1434_Cytotoxicity: Cytotoxicity Assessment using High-content Screening (HCS) Fluorescent Imaging for the Texas A&M University (TAMU) 1.5-hr Human Induced Pluripotent Stem Cell (iPSC)-derived Cardiotoxicity Assay (AID 2284234; active = hit-call score of the fitted dose curve at least 0.9, where 1 is the maximum). The gist of the method: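 Human iPSC-derived cardiomyocytes dosed at 0.2, 1, 10, 100 uM final (0.5% DMSO) for 90 min at 37 C. Hoechst 33342-stained nuclei counted by 10x high-content imaging; POD is EC10, a 10% drop in total cell count versus DMSO.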

Test [11] is described as follows: TAMU_PeakParms_SingleDonor1434_QT: Texas A&M University (TAMU) 1.5-hr Human Induced Pluripotent Stem Cell (iPSC)-derived Cardiomyocytes Calcium (Ca+2) Flux Assay for Cardiotoxicity: QT (decay-rise ratio) (AID 2284235; active = hit-call score of the fitted dose curve at least 0.9, where 1 is the maximum). Summed up:
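iPSC-derived cardiomyocytes (single donor 1434) dosed at 0.2, 1, 10, 100 uM final in 0.5% DMSO, 90 min at 37C. Ca2+ flux fluorescence decay/rise ratio; EC05 (5% increase versus DMSO) as POD, excluding beat-arrest and severe-notch data.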

The nature of test [12]: CCTE_Mundy_HCI_Cortical_NOG_NeuronCount: CCTE's Neurite Outgrowth Assay in rat cortical cells for Neuron Count, Mundy Lab (AID 2284236; active = hit-call score of the fitted dose curve at least 0.9, where 1 is the maximum;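 note: neurons counted by imaging betaIII-tubulin and Hoechst stained cortical cells; cells exposed to compound for about 48 hours before fixation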). The gist of the method:
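Read-out: neuron number by high-content imaging of betaIII-tubulin (Alexa Fluor-488) and Hoechst-labelled rat primary cortical cells.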

Test [13] can be described thus: CCTE_Mundy_HCI_Cortical_NOG_BPCount: CCTE's Neurite Outgrowth Assay in rat cortical cells for Branch Point Count, Mundy Lab (AID 2284237). Summed up: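 Measured 50.33 h after dosing, this morphology endpoint uses rat primary cortical cultures labelled for betaIII-tubulin. Branch points are quantified by high-content imaging, with DMSO as negative control and baseline.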

Test [14] in a line: CCTE_Mundy_HCI_hNP1_Casp3_7: CCTE's Caspase-Glo 3/7 Assay in human neuroprogenitor cells for Apoptosis, Mundy Lab (AID 2284240). Summed up:
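Neuroepithelial-lineage stem cells from WA09 embryonic cells were treated with chemicals after 40–44 h of culture. Twenty-four hours later, caspase-3/7 activation was detected luminescently after a 30 min room-temperature reagent step, with DMSO as baseline.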

Test [15] can be described thus: CCTE_Mundy_HCI_hNP1_CellTiter: CCTE's Cell Titer-Glo 2 Assay in human neuroprogenitor cells for Viability, Mundy Lab (AID 2284241; active = hit-call score of the fitted dose curve at least 0.9, where 1 is the maximum). The gist of the method: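 Measures ATP content in human neural progenitors derived from WA09 embryonic cells. Read-out at 26.5 hours after dosing, with DMSO serving as the negative control and baseline.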
The nature of test [16]: CCTE_Mundy_HCI_Cortical_Synap_Neur_Matur_NeuronCount: CCTE's Synaptogenesis and Neurite Maturation Assay in rat cortical cells for Neuron Count, Mundy Lab (AID 2284242; active = hit-call score of the fitted dose curve at least 0.9, where 1 is the maximum). Summed up: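 Rat primary cortical cells, AraC added at DIV 5, dosed with media change from DIV 7 to DIV 12. Fixed, Hoechst-stained and immunolabelled for MAP2 and synaptophysin; neuron number counted by high-content imaging, loss fitted versus DMSO.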

Read-out in test [17]: Monokine induced gamma interferon (MIG), CXCL9 (gene 4283)
The test is described as follows: BSK_KF3CT_MIG: BioMAP Diversity Plus: KF3CT Assay for Monokine induced gamma interferon (MIG) Biomarker Activity (AID 2284248). As to conditions: primary human keratinocytes with fibroblasts. The gist of the method:
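Human keratinocyte plus foreskin fibroblast primary co-culture dosed with test chemical for 24 h; MIG level measured by ELISA and fitted in the positive direction against DMSO as baseline.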

Read-out in test [18]: Collagen I, COL1A1 (gene 1277)
The test is described as follows: BSK_hDFCGF_CollagenI: BioMAP Diversity Plus: hDFCGF Assay for Collagen I Biomarker Activity (AID 2284250). As to conditions: primary human foreskin fibroblasts. The gist of the method: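 Primary human foreskin fibroblasts exposed to chemical for 24 h; Collagen I levels measured by ELISA. Cytotoxicity checked by SRB total-protein staining in parallel cultures.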

Sequence of Tumor necrosis factor (Homo sapiens) (P01375 whole entry, looked up): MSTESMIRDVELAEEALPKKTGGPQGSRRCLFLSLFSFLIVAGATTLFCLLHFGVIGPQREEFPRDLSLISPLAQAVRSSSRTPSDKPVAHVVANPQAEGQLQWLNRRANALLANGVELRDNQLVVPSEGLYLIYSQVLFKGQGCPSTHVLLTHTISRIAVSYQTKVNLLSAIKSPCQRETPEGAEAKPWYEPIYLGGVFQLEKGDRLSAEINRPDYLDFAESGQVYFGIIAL

Consider `CCCCCc1ccc(O)cc1`, for which the result in [1], in test [5] and in test [7] was inactive. In addition, the AC50 was 26.9 µM (active) in [2]; 24 µM (active) in [3]; 16.1 µM (active) in test [4]; 11.3 µM (active) in test [6]; 28 µM (active) in [8]; 20 µM (active) in test [9].

On to `COCN(COC)c1nc(N(COC)COC)nc(N(COC)COC)n1`, for which the result in test [1], in [2], in test [3], in test [4], in [5] and in test [6] was inactive. Also, the outcome in test [7], in [8] and in test [9] was inactive.

As for `O=C1NS(=O)(=O)c2ccccc21`, the compound was classed as inactive in [10], in test [11], in [12], in test [13], in test [14] and in test [15]. The call in test [16], in test [17] and in test [18] was inactive.

Regarding `O=C1OC2(c3ccccc31)c1cc(I)c(O)c(I)c1Oc1c2cc(I)c(O)c1I`, the result in test [1], in test [5], in test [6] and in test [7] was inactive. Besides, the AC50 was 9.09 µM (active) in test [2], 5.89 µM (active) in [3], 9.75 µM (active) in test [8] and 3.8 µM (active) in test [9].

As for `CC(=O)Nc1ccc(O)cc1`, the outcome in [11], in [12] and in test [14] was inactive.

With `C=COC(=O)C(C)(C)CCCCCC`, the result in [1], in test [5] and in test [7] was inactive. In addition, the AC50 in test [2] was 31 µM (active); in test [3], 34.2 µM (active); in [4], 31.9 µM (active); in [6] it was 34.3 µM (active); in [8], 34.8 µM (active); in test [9], 29.7 µM (active).

Take `Clc1ccc(Nc2nnc(Cc3ccncc3)c3ccccc23)cc1`: the result in [1], in test [2], in [3], in [4], in test [5] and in test [6] was inactive. Besides, the outcome in test [7], in test [8] and in [9] was inactive.

Turning to `CC1=NN(c2ccccc2)C(=O)C1`, the result in test [1], in test [2], in test [3], in [5], in test [6] and in test [7] was inactive. For the same compound, the outcome in test [8] and in [9] was inactive. Also, the AC50 in test [4] is 3.97 µM (active).

Take `CCOC(=O)CN[C@@H](C(=O)N1CC[C@H]1C(=O)NCc1ccc(/C(N)=N/O)cc1)C1CCCCC1`: the outcome in [1], in [2], in [3], in test [4], in [5] and in test [6] was inactive. In addition, the outcome in test [7], in test [8] and in [9] was inactive.

With `CCCCC(CC)C(=O)OCCOCCOCCOCCOC(=O)C(CC)CCCC` (stereo unspecified), the AC50 in test [1] and in test [7] was 0.016 µM (active) each time. Also, the outcome in test [2], in test [3], in test [4], in test [5], in [6] and in test [8] was inactive. The result in test [9] was inactive.

Turning to `C[C@]12CC[C@@H]3c4ccc(O)cc4CC[C@H]3[C@@H]1C[C@@H](O)[C@@H]2O`, the result in test [1], in test [2], in [3], in [4], in test [5] and in test [6] was inactive. In addition, the result in test [7], in test [8] and in test [9] was inactive.

As for `O=C1c2ccc(O)c(O)c2C(=O)c2c(O)ccc(O)c21`, the result in test [1], in test [2], in test [3], in test [4], in [5] and in test [6] was inactive. The result in test [7], in [8] and in [9] was inactive.
